Most compounds without a hit are left out; they make up all but 5.3% or so of the library.
Tau fluor counter: Counterscreen qHTS for Inhibitors of Tau Fibril Formation, Fluorescence Polarization; tau K18 P301L Alexa594 fluorescence, heparin fibrillization; Potency, µM (highest dose often 57.7 µM); 0.93% of 280,000 active; note: nearly all actives have a fitted effect of over 55% in size
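Human K18 P301L tau (15 uM unlabeled plus 0.24 uM Alexa 594-labeled, final) in 100 mM sodium acetate pH 7 was mixed with compound and 20 uM heparin and incubated 6 hr at 37 C.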
Tau FP inhib: qHTS for Inhibitors of Tau Fibril Formation, Fluorescence Polarization | 0.39% of 280,000 active | AID 1468, 2008 | Potency, µM (titrated, usually from 57.7 µM), hits mostly inhibitors | K18 P301L tau heparin fibrillization, Alexa594 FP, 6 h; note: nearly all actives have a fitted effect of over 55% in size
Target sequence (P10636 561-689 P618L limits assumed): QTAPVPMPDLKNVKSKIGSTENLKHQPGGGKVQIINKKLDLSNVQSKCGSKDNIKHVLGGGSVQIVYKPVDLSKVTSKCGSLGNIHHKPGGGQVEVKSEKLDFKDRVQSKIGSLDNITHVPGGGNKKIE
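Compound effects on tau fibrillization are measured by Alexa 594 fluorescence polarization (ex 555, em 632 nm). K18 P301L tau is used at 15 uM with 0.24 uM labeled tracer, and 20 uM heparin induces aggregation over 6 hr at 37 C.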
FBPA coupling cs: qHTS Assay for Inhibitors of Fructose-1,6-bisphosphate Aldolase from Giardia Lamblia: Coupling assay counterscreen. coupling enzyme system counterscreen, AmpLite Red fluorescence. activity change, negative = inhibition, % at 58.2 µM, hits read low. 0.67% of 290,000 active. AID 2472, 2010; in the data active = activity change below about -30%
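Final compound at 57.5 uM, incubated 10 min at RT with coupling enzyme reagent (glyceraldehyde-3-phosphate), then 20 min with substrate and AmpLite Red detection. Fluorescence read at 525/598 nm; tests interference with the coupling assay, not aldolase inhibition.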
Sfp inh: qHTS Assay for Inhibitors of Bacillus subtilis Sfp phosphopantetheinyl transferase (PPTase). 4'-phosphopantetheinyl transferase ffp (Bacillus subtilis), Q9F4F7. Biochemical Sfp PPTase activity, qHTS. Potency, µM, hits mostly inhibitors. 3.5% of 310,000 active;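 note: the enzyme is Sfp with the accession as filed and its product quenches rhodamine fluorescence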
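Fluorescence-quenching assay with 15 nM Sfp, 5 uM rhodamine-CoA and 12.5 uM BHQ-2-labelled ybbR peptide in pH 7.6 Hepes/MgCl2 buffer. Enzyme was pre-incubated with compound for 15 min at room temperature. Rate was taken from the 30-min fluorescence change (525/598 nm).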
KDM4E inh: qHTS Assay for Inhibitors of Human Jumonji Domain Containing 2E (JMJD2E). 1.6% of 230,000 active. JMJD2E catalytic domain, FDH-coupled NADH fluorescence (FDH is formaldehyde dehydrogenase). Potency, µM (highest dose often 57.1 µM), most hits filed as inhibitors. Lysine-specific demethylase 4E (Homo sapiens), B2RXH2; active = well fitted inhibition curve with a large enough effect, not every such curve was filed as active; inconclusive = small, poorly fitted or top-dose-only effect, or another doubt; inactive = no such curve, though single readings can be large or run the other way; note: nearly all actives have a fitted effect of over 50% in size
Target sequence (B2RXH2 1-337 limits assumed): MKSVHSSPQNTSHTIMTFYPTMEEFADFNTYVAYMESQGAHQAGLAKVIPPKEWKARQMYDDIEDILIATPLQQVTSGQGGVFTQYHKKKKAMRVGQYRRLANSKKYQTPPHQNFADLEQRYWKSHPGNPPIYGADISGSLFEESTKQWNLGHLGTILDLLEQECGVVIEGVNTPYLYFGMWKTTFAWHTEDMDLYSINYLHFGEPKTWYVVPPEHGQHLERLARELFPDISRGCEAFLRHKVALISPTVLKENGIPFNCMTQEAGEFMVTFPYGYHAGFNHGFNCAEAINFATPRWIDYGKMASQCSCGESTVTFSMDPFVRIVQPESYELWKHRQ
Tau fibril ThT: qHTS for Inhibitors of Tau Fibril Formation, Thioflavin T Binding. recombinant tau K18 P301L (four-repeat tau fragment), heparin-induced fibrillization, ThT fluorescence. Potency, µM (doses to about 57.4 µM), most hits filed as inhibitors. 2.1% of 270,000 active; note: nearly all actives have a fitted effect of over 55% in size
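K18 P301L tau (15 uM + 0.24 uM Alexa 594-tagged), heparin 20 uM, NaOAc pH 7, 6 h 37 C; ThT 30 uM, 1 h RT, ex 450/em 510 nm.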
Hits are given with their value; ! = a repeat was not active; [ ] = remark or other dose. Unless noted, calls come from the whole dose curve; as a rule, active = well fitted curve in the direction sought with a large enough effect; inconclusive = small, poorly fitted or top-dose-only effect, or another doubt; inactive = no such curve, though single readings can be large; an effect the other way counts as inactive or inconclusive.

Results for O=C(Nc1ccc(F)cc1F)c1cc(-c2ccco2)nc2ccccc12 ?
FBPA coupling cs: inactive; Sfp inh: 32µM

What do the screens show for `CCOC(=O)c1c[nH]c2cc(OCC(C)C)c(OCC(C)C)cc2c1=O`?
Sfp inh: inactive

How did CC(C)CC(=O)Nc1nc(=S)ss1 do in these assays?
Tau fluor counter: inactive; Tau FP inhib: inconclusive; FBPA coupling cs: inactive; Sfp inh: 16µM; KDM4E inh: inactive; Tau fibril ThT: inconclusive

How did COc1ccc(C(=O)CCN2CCN(c3ccccc3F)CC2)cc1 do in these assays?
Tau fluor counter: inactive; Tau FP inhib: inactive; FBPA coupling cs: inactive; Sfp inh: 50µM; KDM4E inh: inactive; Tau fibril ThT: inactive

What do the screens show for `O=c1c(-c2ccccc2)nc2cnc(N3CCOCC3)nc2n1CCc1ccccc1`?
FBPA coupling cs: inactive; Sfp inh: inactive

What do the screens show for `CCC[C@H]1C[C@H](C(=O)NC(C(C)Cl)C2O[C@@H](SC)C(OP(=O)(O)O)[C@@H](O)[C@@H]2O)N(C)C1` (stereo not given in full)?
FBPA coupling cs: inactive; Sfp inh: inactive

Results for COC(=O)[C@@]1(Cc2ccc(F)cc2)[C@@H]2[C@@H](CC(=O)[C@H]2CC(=O)C(=O)N(C)C)CN1C(=O)c1ccccc1 ?
Tau fluor counter: inactive; Tau FP inhib: inactive; FBPA coupling cs: inactive; Sfp inh: inactive; KDM4E inh: 15.8µM!; Tau fibril ThT: inactive

How did COc1ccccc1-c1c(C)nn2c(N3CCN(c4ccc(F)cc4)CC3)cc(C)nc12 do in these assays?
Tau fluor counter: inactive; Tau FP inhib: inconclusive; Tau fibril ThT: inactive

What do the screens show for `CC/C(=N\Nc1ccccc1[N+](=O)[O-])c1ccc(O)cc1`?
Tau fluor counter: 4.5µM[quencher]; Tau FP inhib: inactive; FBPA coupling cs: inactive; Sfp inh: inconclusive; KDM4E inh: inactive; Tau fibril ThT: 1.8µM

How did COc1ccc(Oc2nc3c(c(=O)n(C)c(=O)n3C)n2Cc2ccc(Cl)cc2Cl)cc1 do in these assays?
Tau fluor counter: inactive; Tau FP inhib: inactive; Tau fibril ThT: inconclusive

What do the screens show for `COC(=O)[C@H]1O[C@@H](c2cc(OC)c(C)c(OC)c2O)[C@H](C)[C@@H](O)[C@H]1C`?
Tau fluor counter: inactive; Tau FP inhib: inactive; FBPA coupling cs: inactive; Sfp inh: inactive; KDM4E inh: inactive; Tau fibril ThT: inactive

What do the screens show for `COC(=O)C1=NOC2(C=C(Br)C(OC)=C(Br)C2=O)C1` (stereo not given)?
Tau fluor counter: inactive[11.6 µM]; Tau FP inhib: inconclusive; FBPA coupling cs: inactive; Sfp inh: 0.794µM; Tau fibril ThT: 3.98µM

Results for S=c1nc(C23CC4CC(CC(C4)C2)C3)[nH][nH]1 ?
Tau fluor counter: inactive; Tau FP inhib: inactive; FBPA coupling cs: inactive; Sfp inh: 56µM; KDM4E inh: inactive; Tau fibril ThT: inactive

Results for OC(CNc1ccccc1)COc1ccc(OCC(O)CNc2ccccc2)cc1 (stereo not given) ?
Tau fluor counter: 10µM[quencher]; Tau FP inhib: inactive; FBPA coupling cs: inactive; Sfp inh: inactive; KDM4E inh: inactive; Tau fibril ThT: 2.82µM

How did Clc1ccc(OCCOCCN2CCCCC2)c(Br)c1 do in these assays?
Tau fluor counter: inactive; Tau FP inhib: inactive; FBPA coupling cs: inactive; Sfp inh: 56.2µM; KDM4E inh: inactive; Tau fibril ThT: inactive

How did CNc1ncnc2ccc(-c3ccccc3C)cc12 do in these assays?
FBPA coupling cs: inactive; Sfp inh: inactive

Results for Cc1cccc(/C=N/NC(=O)C(C)Nc2cccc3ccccc23)n1 (stereo not given) ?
Tau fluor counter: inconclusive; Tau FP inhib: inactive; FBPA coupling cs: inactive; Sfp inh: inactive; KDM4E inh: inconclusive; Tau fibril ThT: inconclusive

Bioassay records (PubChem)
